What all share (details): mRNA level, 48 h; actives raise or lower the signal
Read-out in test [1]: Fatty acid synthase (Homo sapiens) (UniProt P49327)
Put plainly: LTEA_HepaRG_FASN: Life Technologies and Expression Analysis (LTEA) Assay for Fatty Acid Synthase (FASN) using HepaRG (AID 2283448).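 As to AC50: differentiated human HepaRG liver cells in serum-free induction medium.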 The essentials: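 Cells were plated, cultured 48 h, switched to serum-free induction medium, then dosed in duplicate (max 100 uM, half-log dilutions, 0.5% DMSO) for 48 h. RNA was then isolated and FASN quantified by qRT-PCR.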

Read-out in test [2]: Cyclin D2 (CCND2), CCND2 (gene 894)
In words: LTEA_HepaRG_CCND2: Life Technologies and Expression Analysis (LTEA) Assay for Cyclin D2 (CCND2) using HepaRG (AID 2283449).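 Also: CCND2 transcript measured by TaqMan qRT-PCR and normalised to three housekeeping genes.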 An outline of the steps:
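HepaRG, 48 h dosing, 8-pt half-log curve from 100 uM, 0.5% DMSO; duplicate wells. Readout: CCND2 transcript by microfluidic qRT-PCR, housekeeping-normalised; bidirectional fit vs DMSO baseline.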

Read-out in test [3]: Cyclin Dependent Kinase Inhibitor 1A (CDKN1A), CDKN1A (gene 1026)
Put plainly: LTEA_HepaRG_CDKN1A: Life Technologies and Expression Analysis (LTEA) Assay for Cyclin Dependent Kinase Inhibitor 1A (CDKN1A) using HepaRG (AID 2283450). The essentials: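 Expression quantified by Fluidigm qRT-PCR with ACTB, GAPDH and POLR2A normalization, fitted bidirectionally against 0.5% DMSO. Cells: HepaRG, plated 48 h then treated 48 h in serum-free induction medium, top concentration 100 uM with half-log dilutions.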

Read-out in test [4]: Cyclin D1 (CCND1), CCND1 (gene 595)
Put plainly: LTEA_HepaRG_CCND1: Life Technologies and Expression Analysis (LTEA) Assay for Cyclin D1 (CCND1) using HepaRG (AID 2283451). An outline of the steps: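 Expression of CCND1 was quantified by qRT-PCR on Fluidigm arrays using ACTB, GAPDH and POLR2A as reference genes. HepaRG cultures, plated 48 h beforehand, were dosed for 48 h at up to 100 uM (half-log, 8 points) in 0.5% DMSO.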

Read-out in test [5]: catalase (CAT), CAT (gene 847)
In words: LTEA_HepaRG_CAT: Life Technologies and Expression Analysis (LTEA) Assay for catalase (CAT) using HepaRG (AID 2283452). An outline of the steps: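 HepaRG cells in serum-free induction medium, 0.5% DMSO vehicle, exposed 48 h in duplicate over 8 half-log concentrations from 100 uM. CAT mRNA measured by qRT-PCR, normalized to ACTB, GAPDH, POLR2A; bidirectional fit versus DMSO.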

Read-out in test [6]: flavin-containing dimethylaniline monooxygenases 3 (FMO3), FMO3 (gene 2328)
Put plainly: LTEA_HepaRG_FMO3: Life Technologies and Expression Analysis (LTEA) Assay for flavin-containing dimethylaniline monooxygenases 3 (FMO3) using HepaRG (AID 2283453).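 As to AC50: differentiated human HepaRG liver cells in serum-free induction medium.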 The essentials:
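FMO3 transcript quantified by TaqMan qRT-PCR against three housekeeping genes after 48 h chemical exposure of HepaRG cells. Eight-point half-log series, top 100 uM, 0.5% DMSO vehicle; phenobarbital 1mM induction control; up- or down-regulation fitted.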

Read-out in test [7]: Cytochrome P450 (CYP1A1), CYP1A1 (gene 1543)
Put plainly: LTEA_HepaRG_CYP1A1: Life Technologies and Expression Analysis (LTEA) Assay for Cytochrome P450 (CYP1A1) using HepaRG (AID 2283454). An outline of the steps:
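CYP1A1 transcript levels measured by Fluidigm qRT-PCR against three housekeeping genes, 48 h after chemical dosing of human HepaRG cells (highest concentration 100 uM, half-log steps, 0.5% DMSO vehicle). Gain or loss of signal fitted relative to DMSO.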

Read-out in test [8]: CFLAR gene, CFLAR (gene 8837)
In words: LTEA_HepaRG_CFLAR: Life Technologies and Expression Analysis (LTEA) Assay for CFLAR gene using HepaRG (AID 2283455). The essentials:
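qRT-PCR read-out (Fluidigm/TaqMan) of CFLAR mRNA, normalized to three housekeeping genes, in differentiated human HepaRG cells after 48 h chemical exposure; 8-point half-log series from 100 uM in 0.5% DMSO; bidirectional curve fitting versus DMSO.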

Read-out in test [9]: Forkhead box O1 (FOXO1), FOXO1 (gene 2308)
In words: LTEA_HepaRG_FOXO1: Life Technologies and Expression Analysis (LTEA) Assay for Forkhead box O1 (FOXO1) using HepaRG (AID 2283456). An outline of the steps:
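HepaRG, 48 h exposure, 8-pt half-log series from 100 uM in 0.5% DMSO, duplicates; Fluidigm qRT-PCR mRNA, housekeeping-normalised; bidirectional fit vs DMSO baseline.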

Read-out in test [10]: growth arrest and DNA damage 45 (GADD45A), GADD45A (gene 1647)
Put plainly: LTEA_HepaRG_GADD45A: Life Technologies and Expression Analysis (LTEA) Assay for growth arrest and DNA damage 45 (GADD45A) using HepaRG (AID 2283458). The essentials:
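Transcript induction or loss, quantified by TaqMan qRT-PCR against three housekeeping genes, is the read-out. HepaRG cells received chemicals for 48 h across eight half-log concentrations from 100 uM in 0.5% DMSO; gain and loss fitted relative to DMSO.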

Read-out in test [11]: Forkhead box O3 (FOXO3), FOXO3 (gene 2309)
Put plainly: LTEA_HepaRG_FOXO3: Life Technologies and Expression Analysis (LTEA) Assay for Forkhead box O3 (FOXO3) using HepaRG (AID 2283459). An outline of the steps: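 qRT-PCR readout of FOXO3 transcript, normalized to three housekeeping genes (ACTB, GAPDH, POLR2A); gain or loss fitted against 0.5% DMSO vehicle. HepaRG cells, 48 h chemical exposure, 8-point half-log series, top 100 uM.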

Read-out in test [12]: ABC Transporter (ABCB1), ABCB1 (gene 5243)
In words: LTEA_HepaRG_ABCB1: Life Technologies and Expression Analysis (LTEA) Assay for ABC Transporter (ABCB1) using HepaRG (AID 2283460). An outline of the steps:
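HepaRG, 48 h exposure, 8-pt half-log series from 100 uM, 0.5% DMSO vehicle, duplicates. Readout: ABCB1 transcript by Fluidigm TaqMan qRT-PCR, housekeeping-normalized; bidirectional curve fit vs DMSO baseline.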

Read-out in test [13]: growth arrest and DNA damage 45 (GADD45B), GADD45B (gene 4616)
Put plainly: LTEA_HepaRG_GADD45B: Life Technologies and Expression Analysis (LTEA) Assay for growth arrest and DNA damage 45 (GADD45B) using HepaRG (AID 2283461). The essentials:
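Transcript level quantified by Fluidigm TaqMan qRT-PCR with three housekeeping genes for normalization, analyzed for up- or down-regulation against 0.5% DMSO. HepaRG cultures dosed 48 h at eight half-log concentrations up to 100 uM, duplicates.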

Read-out in test [14]: ABC Transporter (ABCC3), ABCC3 (gene 8714)
In words: LTEA_HepaRG_ABCC3: Life Technologies and Expression Analysis (LTEA) Assay for ABC Transporter (ABCC3) using HepaRG (AID 2283462). The essentials: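 Transcript level by TaqMan qRT-PCR, normalised to three housekeeping genes, fitted in both directions relative to vehicle. Chemicals tested in duplicate at eight half-log concentrations up to 100 uM for 48 h on HepaRG cells (0.5% DMSO).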

Read-out in test [15]: ABC Transporter (ABCB11), ABCB11 (gene 8647)
In words: LTEA_HepaRG_ABCB11: Life Technologies and Expression Analysis (LTEA) Assay for ABC Transporter (ABCB11) using HepaRG (AID 2283463). The essentials: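 HepaRG, 48 h exposure, 8-pt half-log CRC top 100 uM, 0.5% DMSO vehicle, duplicates. Readout: TaqMan qRT-PCR of ABCB11 mRNA, housekeeping-normalized (ACTB/GAPDH/POLR2A). Bidirectional fit vs DMSO baseline.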

Read-out in test [16]: Broad substrate specificity ATP-binding cassette transporter ABCG2 (Homo sapiens) (UniProt Q9UNQ0)
In words: LTEA_HepaRG_ABCG2: Life Technologies and Expression Analysis (LTEA) Assay for ABC Transporter (ABCG2) using HepaRG (AID 2283465). An outline of the steps:
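HepaRG, 48 h exposure, 8-pt half-log series from 100 uM, 0.5% DMSO vehicle, duplicates. Readout: ABCG2 transcript by qRT-PCR (Fluidigm array), housekeeping-normalized; bidirectional curve fit relative to DMSO baseline.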

Read-out in test [17]: ABC Transporter (ABCC2), ABCC2 (gene 1244)
In words: LTEA_HepaRG_ABCC2: Life Technologies and Expression Analysis (LTEA) Assay for ABC Transporter (ABCC2) using HepaRG (AID 2283464). The essentials: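 Endpoint is ABCC2 transcript level from qRT-PCR, normalized to three housekeeping genes and fitted bidirectionally relative to DMSO. Human HepaRG cells received test chemical for 48 h at up to 100 uM (8 points, half-log steps, 0.5% DMSO), duplicate wells.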

Read-out in test [18]: Tumor necrosis factor receptor superfamily member 6 (Homo sapiens) (UniProt P25445)
In words: LTEA_HepaRG_FAS: Life Technologies and Expression Analysis (LTEA) Assay for Fas cell surface death receptor (FAS) using HepaRG (AID 2283447). The essentials: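 Differentiated HepaRG cells in serum-free induction medium were exposed 48 h to 8 half-log concentrations up to 100 uM in 0.5% DMSO, in duplicate. FAS mRNA was measured by qRT-PCR normalised to ACTB, GAPDH and POLR2A; bidirectional fit versus DMSO.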

SMILES strings stand for the structures. Active and inactive are the calls of the source. The calls were made as follows: active = hit-call score of the fitted dose curve at least 0.9, where 1 is the maximum; inactive = score below 0.9.

Sequence of Broad substrate specificity ATP-binding cassette transporter ABCG2 (Homo sapiens) (Q9UNQ0 whole entry, looked up): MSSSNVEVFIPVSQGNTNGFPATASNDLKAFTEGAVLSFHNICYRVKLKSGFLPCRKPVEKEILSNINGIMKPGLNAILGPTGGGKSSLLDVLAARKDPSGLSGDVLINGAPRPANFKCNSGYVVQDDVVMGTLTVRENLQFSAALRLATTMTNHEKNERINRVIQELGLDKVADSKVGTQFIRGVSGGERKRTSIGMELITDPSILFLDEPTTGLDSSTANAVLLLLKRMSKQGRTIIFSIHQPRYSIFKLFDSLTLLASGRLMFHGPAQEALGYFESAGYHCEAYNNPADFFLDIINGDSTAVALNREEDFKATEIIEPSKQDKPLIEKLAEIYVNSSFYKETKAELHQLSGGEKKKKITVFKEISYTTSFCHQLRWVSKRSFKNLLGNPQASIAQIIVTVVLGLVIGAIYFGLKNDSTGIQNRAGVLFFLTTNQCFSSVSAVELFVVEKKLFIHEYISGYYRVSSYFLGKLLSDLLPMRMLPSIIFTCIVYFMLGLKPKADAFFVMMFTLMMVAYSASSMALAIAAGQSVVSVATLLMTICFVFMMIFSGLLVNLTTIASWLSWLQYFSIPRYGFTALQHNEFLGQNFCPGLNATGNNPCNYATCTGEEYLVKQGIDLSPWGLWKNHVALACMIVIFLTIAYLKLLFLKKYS
Sequence of Fatty acid synthase (Homo sapiens) (P49327 whole entry, looked up): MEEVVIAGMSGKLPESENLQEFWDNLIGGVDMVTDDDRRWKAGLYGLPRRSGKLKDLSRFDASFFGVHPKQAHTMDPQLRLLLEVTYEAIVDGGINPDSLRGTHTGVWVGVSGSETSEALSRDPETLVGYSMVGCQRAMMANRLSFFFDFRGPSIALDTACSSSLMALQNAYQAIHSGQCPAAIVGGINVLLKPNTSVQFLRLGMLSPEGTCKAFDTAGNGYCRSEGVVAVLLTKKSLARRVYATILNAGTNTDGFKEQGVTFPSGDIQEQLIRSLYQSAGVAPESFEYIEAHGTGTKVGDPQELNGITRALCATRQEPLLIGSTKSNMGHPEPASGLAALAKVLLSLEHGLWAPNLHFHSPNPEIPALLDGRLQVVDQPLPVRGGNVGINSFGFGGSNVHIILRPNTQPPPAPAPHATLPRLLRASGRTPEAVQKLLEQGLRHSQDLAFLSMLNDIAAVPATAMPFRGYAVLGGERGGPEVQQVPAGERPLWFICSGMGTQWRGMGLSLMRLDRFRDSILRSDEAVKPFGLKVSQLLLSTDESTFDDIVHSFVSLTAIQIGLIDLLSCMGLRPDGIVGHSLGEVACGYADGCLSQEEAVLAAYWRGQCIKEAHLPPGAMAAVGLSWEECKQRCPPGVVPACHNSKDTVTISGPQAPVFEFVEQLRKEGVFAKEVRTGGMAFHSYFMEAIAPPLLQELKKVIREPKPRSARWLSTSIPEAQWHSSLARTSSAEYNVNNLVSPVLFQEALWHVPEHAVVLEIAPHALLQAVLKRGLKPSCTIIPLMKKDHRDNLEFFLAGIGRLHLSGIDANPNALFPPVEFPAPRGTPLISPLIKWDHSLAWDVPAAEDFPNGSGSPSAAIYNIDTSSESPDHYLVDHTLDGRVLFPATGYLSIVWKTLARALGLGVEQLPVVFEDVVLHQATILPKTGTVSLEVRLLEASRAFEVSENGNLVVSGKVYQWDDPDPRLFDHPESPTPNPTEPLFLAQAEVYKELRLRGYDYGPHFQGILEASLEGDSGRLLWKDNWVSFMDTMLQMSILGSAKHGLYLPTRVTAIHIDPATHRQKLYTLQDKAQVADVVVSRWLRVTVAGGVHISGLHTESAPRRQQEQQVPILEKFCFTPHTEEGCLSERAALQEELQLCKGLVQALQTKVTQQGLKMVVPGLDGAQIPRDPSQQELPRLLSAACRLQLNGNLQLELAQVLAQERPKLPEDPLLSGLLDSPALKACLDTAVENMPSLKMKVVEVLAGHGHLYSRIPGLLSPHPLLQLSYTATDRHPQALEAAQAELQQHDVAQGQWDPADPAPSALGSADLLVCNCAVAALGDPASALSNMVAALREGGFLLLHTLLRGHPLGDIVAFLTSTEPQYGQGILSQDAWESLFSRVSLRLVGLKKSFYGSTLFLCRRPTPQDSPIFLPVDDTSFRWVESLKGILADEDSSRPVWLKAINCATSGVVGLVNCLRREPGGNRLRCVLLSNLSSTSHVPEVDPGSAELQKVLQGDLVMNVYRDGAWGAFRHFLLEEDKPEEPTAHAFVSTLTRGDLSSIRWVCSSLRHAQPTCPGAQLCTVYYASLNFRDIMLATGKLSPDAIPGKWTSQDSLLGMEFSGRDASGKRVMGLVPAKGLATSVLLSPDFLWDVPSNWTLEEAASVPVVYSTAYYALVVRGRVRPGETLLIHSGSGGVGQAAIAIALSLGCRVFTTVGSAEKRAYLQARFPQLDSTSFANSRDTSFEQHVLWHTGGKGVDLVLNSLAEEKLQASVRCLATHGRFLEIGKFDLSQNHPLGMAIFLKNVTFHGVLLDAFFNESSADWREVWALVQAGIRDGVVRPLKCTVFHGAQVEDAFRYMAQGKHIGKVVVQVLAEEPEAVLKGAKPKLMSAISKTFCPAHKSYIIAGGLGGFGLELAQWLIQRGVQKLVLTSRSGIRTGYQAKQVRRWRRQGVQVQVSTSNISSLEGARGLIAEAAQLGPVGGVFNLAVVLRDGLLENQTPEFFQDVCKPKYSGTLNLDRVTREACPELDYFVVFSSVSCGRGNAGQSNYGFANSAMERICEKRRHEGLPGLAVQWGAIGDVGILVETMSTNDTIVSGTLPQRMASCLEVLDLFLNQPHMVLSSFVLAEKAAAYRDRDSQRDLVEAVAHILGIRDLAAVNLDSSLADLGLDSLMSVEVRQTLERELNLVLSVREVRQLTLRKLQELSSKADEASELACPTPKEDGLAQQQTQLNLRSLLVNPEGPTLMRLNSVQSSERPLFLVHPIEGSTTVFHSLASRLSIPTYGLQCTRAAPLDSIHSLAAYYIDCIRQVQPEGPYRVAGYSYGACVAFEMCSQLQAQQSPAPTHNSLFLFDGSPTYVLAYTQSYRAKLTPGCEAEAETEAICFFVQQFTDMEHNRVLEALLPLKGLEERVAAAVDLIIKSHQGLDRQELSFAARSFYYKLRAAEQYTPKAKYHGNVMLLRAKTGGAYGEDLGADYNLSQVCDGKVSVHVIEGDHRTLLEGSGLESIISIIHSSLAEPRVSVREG

On to `O=C(CCCCCCCCc1cccnc1)N1CCC(C=C(c2ccccc2)c2ccccc2)CC1`, for which the concentration at half-maximal activity (AC50) in [1] is 50 µM (active); in test [3] it was 27 µM (active); in test [5], 22.5 µM (active); in test [6], 29.6 µM (active); in test [7], 32.6 µM (active); in test [9], 12.4 µM (active). Besides, the half-maximal activity concentration (AC50) was 26.9 µM (active) in test [10]; 30.7 µM (active) in test [12]; 84.6 µM (active) in test [13]; 14.3 µM (active) in [15]; 13.2 µM (active) in [16]. Also, the compound was called inactive in test [2], in test [4], in [8], in test [11] and in test [14].
For `CC(=O)c1ccc2c(c1)[C@H](NC(=O)c1ccc(F)cc1)[C@@H](O)C(C)(C)O2`, the result in test [1], in [2], in test [3], in test [4], in [5] and in test [6] was inactive. Also, the compound was classed as inactive in [7], in test [9], in [10], in [11], in test [12] and in [13]. Also, the compound was called inactive in test [14], in [15] and in test [16].
For the compound `CCN(C(=O)c1cc(C)cc(OC[C@H](C)Nc2ccncc2)c1)C(C)C`, the concentration at half-maximal activity (AC50) in [1] is 5.84 µM (active); in [5], 33.8 µM (active); in test [6], 50.7 µM (active); in test [7] it was 19.5 µM (active); in test [10], 0.232 µM (active); in [14], 33.8 µM (active). The AC50 in test [15] was 25.1 µM (active). For the same compound, the call in [3], in test [4], in [8], in [9], in test [11] and in test [12] was inactive. The result in test [13], in test [17] and in [16] was inactive.
Regarding `O=C(OC[C@H]1O[C@@H](OC(=O)c2cc(O)c(O)c(OC(=O)c3cc(O)c(O)c(O)c3)c2)[C@H](OC(=O)c2cc(O)c(O)c(OC(=O)c3cc(O)c(O)c(O)c3)c2)[C@@H](OC(=O)c2cc(O)c(O)c(OC(=O)c3cc(O)c(O)c(O)c3)c2)[C@@H]1OC(=O)c1cc(O)c(O)c(OC(=O)c2cc(O)c(O)c(O)c2)c1)c1cc(O)c(O)c(OC(=O)c2cc(O)c(O)c(O)c2)c1`, the half-maximal activity concentration (AC50) was 15.2 µM (active) in [1]; 15.2 µM (active) in [5]; 9.23 µM (active) in test [6]; 9.36 µM (active) in [7]; 3.26 µM (active) in test [10]; 9.66 µM (active) in test [14]. For the same compound, the AC50 in [15] was 7.96 µM (active); in test [16] it was 8.88 µM (active). Moreover, the compound was classed as inactive in test [2], in [3], in [4], in test [8], in test [9] and in test [11]. The compound was called inactive in [12] and in [13].
As to `Cc1ccc(S(=O)(=O)O)cc1C`, the compound was called inactive in test [18], in test [1], in [3], in [4], in [5] and in test [6]. Further, the compound was called inactive in test [9], in [10], in test [11], in [12], in test [13] and in [14]. Besides, the outcome in test [15] and in [16] was inactive. Besides, the AC50 in [7] was 74.3 µM (active).
`CCCC(=O)OCC`: the compound was called inactive in [1], in test [2], in [3], in test [4], in [5] and in [6]. Besides, the compound was called inactive in [9], in test [10], in [11], in test [12], in test [13] and in test [14]. Also, the outcome in [15], in [17] and in test [16] was inactive. The concentration at half-maximal activity (AC50) in [7] is 50 µM (active).
Take `Nc1cccc(N)c1`: the outcome in test [1], in [2], in [3], in [4], in test [5] and in [6] was inactive. Moreover, the compound was called inactive in test [8], in test [9], in test [10], in [11], in test [12] and in test [13]. For the same compound, the result in test [14], in [15] and in test [16] was inactive. Further, in test [7], the half-maximal activity concentration (AC50) was 50 µM (active).

The values above are taken from PubChem BioAssay (EPA / NIEHS).
